Bioassay records (PubChem BioAssay)
In the library only some 2.1% were active in any assay of this set; here they are far more common.
PvdQ inh = blocks Pseudomonas aeruginosa PvdQ acylase activity; AID 488965; inhibition, % at 10 µM; 340,000 compounds, 0.063% hits; purified PvdQ acylase, fluorescence plate reader; in the data active = inhibition above about 30%, passing the limit was not always enough; inconclusive = no clear call, values can overlap the other calls
Ecoli rRNA inh = selective bacterial rRNA inhibition in E. coli | E. coli WT GFP vs humanized-ribosome RFP mutants, fluorescence, 24 h; hits give low values; DMSO median 0, no signal -100 | GFP signal change (wild-type ribosome), % (test concentration not listed) | 350,000 compounds, 1.6% hits;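 active = significant combined selectivity score with lowered wild-type GFP, culture density cut under 30%, mutant RFP and density less affected; inactive = any of these conditions unmet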
ARNT-TACC3 inh = ARNT/TACC3 interaction disruption | Q9Y6A5 | AlphaScreen His-ARNT PAS-B/GST-TACC3 binding, luminescence; TACC3 fragment carries E629A point mutation | inhibition, % at 9.99 µM | 390,000 compounds, 0.66% hits | AID 623870;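 active = mean inhibition of replicates at least 50% and at least half of replicates each reaching 50%; inconclusive = half or more replicates reach 50% but mean below 50%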
CFTR F508del cor = CFTR F508del correction in bronchial cells; 350,000 compounds, 0.36% hits; activity (quench increase), % at 7.58 µM; CFBE cells, YFP halide quenching; stimulated with forskolin plus potentiator P3; % fluorescence drop versus neutral controls;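 active = mean added fluorescence quench of at least 8% versus neutral control, with both replicates also reaching 8%; inconclusive = only one of the mean or replicate conditions met; inactive = mean below 8% and not both replicates reaching 8%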;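 also: cells transiently co-express mutant CFTR-F508del with the halide-sensitive YFP; corrector assay measuring rescue of mutant channel to the surface after 24 h compound exposure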
ERAP1 HTS inh = inhibitors of human ERAP1 aminopeptidase. inhibition, % at 10.7 µM. AID 652197. recombinant ERAP1, Leu-AMC fluorescence, 60 min. 340,000 compounds, 0.15% hits;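 active = mean replicate inhibition of at least 30%, or all replicates individually reaching that 30% level; inactive = mean below 30% and not every replicate reaching it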
Target sequence (Q9NZ08 whole entry, looked up): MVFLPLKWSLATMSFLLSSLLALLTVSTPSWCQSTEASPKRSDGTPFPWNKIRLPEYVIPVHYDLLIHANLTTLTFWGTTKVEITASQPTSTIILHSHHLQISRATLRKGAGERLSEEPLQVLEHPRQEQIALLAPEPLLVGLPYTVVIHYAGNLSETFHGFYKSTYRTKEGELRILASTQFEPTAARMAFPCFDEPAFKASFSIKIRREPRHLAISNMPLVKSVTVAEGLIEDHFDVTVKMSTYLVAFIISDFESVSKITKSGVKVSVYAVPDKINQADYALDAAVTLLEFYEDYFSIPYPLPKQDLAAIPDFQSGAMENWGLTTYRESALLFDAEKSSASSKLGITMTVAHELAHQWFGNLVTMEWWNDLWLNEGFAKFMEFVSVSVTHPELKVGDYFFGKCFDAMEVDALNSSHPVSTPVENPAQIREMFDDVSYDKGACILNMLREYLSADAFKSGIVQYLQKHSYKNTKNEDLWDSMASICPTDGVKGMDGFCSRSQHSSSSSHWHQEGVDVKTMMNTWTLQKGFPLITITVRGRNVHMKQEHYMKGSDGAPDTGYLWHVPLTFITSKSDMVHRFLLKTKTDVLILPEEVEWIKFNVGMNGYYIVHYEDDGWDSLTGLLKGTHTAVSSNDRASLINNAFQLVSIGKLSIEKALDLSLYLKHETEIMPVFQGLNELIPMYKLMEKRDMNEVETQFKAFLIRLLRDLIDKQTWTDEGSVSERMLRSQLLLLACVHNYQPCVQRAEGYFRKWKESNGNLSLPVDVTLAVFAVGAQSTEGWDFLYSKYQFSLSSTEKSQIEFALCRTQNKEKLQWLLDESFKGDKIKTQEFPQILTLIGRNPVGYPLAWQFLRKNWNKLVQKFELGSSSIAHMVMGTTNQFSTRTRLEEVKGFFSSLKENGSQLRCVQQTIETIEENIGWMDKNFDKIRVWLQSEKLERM
Hits are given with their value; n = inactive; u = inconclusive; x = no result shown.

SMILES	PvdQ inh	Ecoli rRNA inh	ARNT-TACC3 inh	CFTR F508del cor	ERAP1 HTS inh
CCCNC(=O)N1CCC2(CC1)CN(C(=O)c1ccncc1)[C@@H](CO)c1[nH]c3cc(OC)ccc3c12	x	n	x	n	x
N#Cc1nc(-c2ccccc2F)oc1NCc1cccc2c1OCO2	n	-29.4	n	n	n
Cc1cc(C)c2cccc(N)c2n1	n	-22.8	x	n	n
CCCNC(=O)N(C)C[C@H]1Oc2ncc(C#CC(C)C)cc2C(=O)N([C@H](C)CO)C[C@@H]1C	x	n	n	n	n
O=C(NCC[C@@H]1CC[C@H](NC(=O)c2cnccn2)[C@H](CO)O1)c1ccc2c(c1)OCO2	x	n	n	n	n
COc1ccc(S(=O)(=O)N2CC[C@@H]3[C@@H](CO)Nc4ccc(-c5ccc(C#N)cc5)cc4[C@@H]32)cc1	x	n	n	9.7	n
CCCN1C[C@@H](C)[C@H](OC)CN(C)C(=O)c2cc(NC(=O)c3cccc(OC)c3)ccc2OC[C@@H]1C	x	n	x	n	x
O=C(C[C@@H]1C=C[C@@H](NC(=O)CN2CCOCC2)[C@H](CO)O1)NCc1cccc(F)c1	x	n	n	n	n
CC12c3ccccc3C(c3ccccc31)C1C(=O)N(c3ccncc3)C(=O)C12 (stereo not given)	n	n	n	n	n
Cc1cc(N(C)C)ccc1N=Nc1ccc(N)cc1	n	-51	n	n	n
COc1ccc(NC(=O)Nc2ccc3c(c2)C(=O)N([C@@H](C)CO)C[C@@H](C)[C@@H](CN(C)C(=O)Nc2c(C)noc2C)O3)cc1	x	n	n	n	n
CCN(C(=O)COC(=O)c1cc(-c2ccccc2)nc2c1c(C)nn2-c1ccc(C)cc1)C1CCS(=O)(=O)C1 (stereo not given)	n	n	n	8.2	n
Cc1ccc(C(=O)NCC(=O)OCC(=O)NC(C)c2ccccc2)s1 (stereo not given)	n	n	n	15	n
Nc1ccc(N=Nc2ccc(N)cc2)cc1	n	-25	x	n	n
Cc1c(C)c2cccnc2c2ncccc12	n	x	x	x	x
Cc1cccc(S(=O)(=O)N2CCCCN3[C@H](CO)[C@H](c4ccc(C#CC(C)C)cc4)[C@H]3C2)c1	x	-27	n	n	n
Cc1cc(C)n(-c2nc(NCCN(C)C)c3c4c(sc3n2)COC(C)(C)C4)n1	x	-32.0	x	n	n
C[C@H](CO)N1C[C@H](C)[C@H](CN(C)S(=O)(=O)c2ccc(F)cc2)Oc2ccc(NS(C)(=O)=O)cc2C1=O	x	n	n	n	n
CCOC(=O)c1sc(N=NC2=C(O)CCCC2=O)c(C(=O)OCC)c1C	n	-26	n	n	n
O=c1c2[nH]c3ccccc3c2ncn1CCCn1ccnc1	n	x	n	x	x
COc1cc(SC)ccc1C(=O)N1CCN(c2ccccc2OC)CC1	n	n	n	14	n
COc1ccc(-c2cnc(N)n2C)cc1	n	n	69	n	n
Cc1c(CCC(=O)NCC(=O)O)c(=O)oc2cc3occ(-c4ccccc4)c3cc12	n	-20.1	n	n	n
O=C(O)c1ncn(Cc2ccc(Br)cc2)c1C(=O)O	n	n	46	n	n
O=C(NCCN1CCNCC1)c1ccccc1O	x	x	x	n	x
SMILES	PvdQ inh	Ecoli rRNA inh	ARNT-TACC3 inh	CFTR F508del cor	ERAP1 HTS inh
CCOC(=O)c1cc(C)n(-c2ccc(Cl)cc2)c1C	n	-23	n	n	x
O=C(NCc1ccccc1)C1Cc2c(-c3cccc(F)c3)ccnc2O1 (stereo not given)	x	n	x	9.1	n
O=C(CNC(=O)C1COc2ccccc2O1)N/N=C\c1ccccc1Cl (stereo not given)	n	n	n	n	n
Nc1nc2cc3c(cc2cc1C(=O)NCCc1c[nH]c2ccccc12)OCO3	x	-25	x	n	n
O=C(N/N=C/c1ccc[nH]1)c1cc(-c2cccs2)nc2ccccc12	n	-24	n	n	n
Cc1oc2c(C)c3oc(=O)c(CCC(=O)O)c(C)c3cc2c1-c1ccccc1	n	n	26.1	n	n
Cc1cc(Cl)cc(C)c1OCCn1ccnc1	n	n	n	13	n
O=C(C1CCCC1)N1C[C@@H]2[C@H](c3ccccc31)[C@@H](CO)N2C(=O)Cc1ccccn1	x	n	n	n	n
CCOC(=O)CN1C(=O)S/C(=C\c2ccc(-c3ccc(C(=O)O)c(Cl)c3)o2)C1=O	n	-24	n	n	n
N#Cc1ccccc1CSc1nc2ccc(NC(=O)c3ccccc3C(=O)O)cc2s1	n	-23	n	n	n
CCOC(=O)CNC(=S)N(Cc1ccccc1)Cc1cccs1	n	-26.4	n	n	n
C[C@]12C=CC(=O)N1CCc1c2[nH]c2ccccc12	x	x	n	n	n
O=C(OCc1c(-c2ccccc2)ncc2ccccc12)c1ccc(Br)cc1	n	n	n	n	n
COc1ccc(S(=O)(=O)Nc2ccc3c(c2)CC(=O)N([C@@H](C)CO)C[C@H](C)[C@H](CN(C)C(=O)Nc2ccccc2)O3)cc1	x	n	n	n	n
Cc1ccc(S(=O)(=O)Nc2ccc(NC(=O)c3c(F)c(F)c(F)c(F)c3F)cc2)cc1	n	-26	n	n	n
c1csc(-c2nc3nc4ccccc4nc3n2Cc2ccc3c(c2)OCO3)c1	n	x	n	x	x
CN1C(=O)c2cc(NC(=O)C3CCC3)ccc2OC[C@H]2O[C@H](CC(=O)NCC3CCCCC3)CC[C@@H]21	x	n	x	n	n
O=C(Cn1nc(C(F)F)cc1C(F)F)NNC(=S)Nc1ccc([N+](=O)[O-])cc1	n	-18	n	n	n
COc1ccccc1NC(=O)CN1CCSc2ccccc21	n	-21	n	n	n
C/C(=N\NC(=O)CC#N)c1cc2ccc(O)cc2oc1=O	n	n	n	n	80.5
CCN1CCN(c2cc(C)c3cc(NC(=O)c4ccc(OC)c(OC)c4)ccc3n2)CC1	n	n	n	13	n
Cn1cnc2nc[nH]c2c1=S	n	x	n	16	n
CC(C)NC(=O)Nc1cccc2c1O[C@@H](CN(C)C(=O)Nc1ccc(C(F)(F)F)cc1)[C@@H](C)CN([C@@H](C)CO)C2=O	x	n	n	n	n
O=C(NCCc1ccccc1)c1ccc2c(c1)N(Cc1ccccc1)C(=O)CS2=O (stereo not given)	n	n	n	n	n
Cc1cccc(S(=O)(=O)N2CCCCN3[C@H](CO)[C@@H](c4ccc(C#CC(C)C)cc4)[C@H]3C2)c1	x	n	n	n	n
SMILES	PvdQ inh	Ecoli rRNA inh	ARNT-TACC3 inh	CFTR F508del cor	ERAP1 HTS inh
O=S(=O)(c1ccc(Cl)cc1)N1CCN(Cc2ccc(O)c3ncccc23)CC1	n	n	n	n	n
CCN1CCCC(OC(=O)c2cc(-c3ccccc3Cl)nc3ccccc23)C1 (stereo not given)	n	n	n	12	n
Oc1cc(Nc2cccnc2)cc2cccnc12	n	n	58	n	n
CO[C@H]1CN(C)C(=O)c2ccc(NC(=O)NC(C)C)cc2OC[C@H](C)N(CCC(F)(F)F)C[C@H]1C	x	n	n	n	n
CO[C@@H]1CN(C)C(=O)c2ccc(NC(=O)C3CCOCC3)cc2OC[C@H](C)N(C(=O)c2ccccc2)C[C@@H]1C	x	n	n	n	x
O=C(c1c[nH]c(C(=O)N2CCN(c3ccccc3F)CC2)c1)c1cccc(Cl)c1Cl	n	-28	n	n	n
CCNC(=O)C[C@@H]1CC[C@@H]2[C@H](COC[C@H](O)CN2C(=O)c2ccccn2)O1	x	n	n	n	n
